Most compounds without a hit are left out; they make up all but 5.1% or so of the library.
Tau fluor cs – Counterscreen qHTS for Inhibitors of Tau Fibril Formation, Fluorescence Polarization; tau K18 P301L Alexa594 fluorescence, heparin fibrillization; Potency, µM (highest dose often 57.7 µM), inactives show top-dose activity change, negative = decrease; 280,000 tested, 0.93% active; AID 1463, 2008; note: potency is the fitted concentration of half-maximal effect; nearly all actives have a fitted effect of over 55% in size
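Human K18 P301L tau (15 uM unlabeled plus 0.24 uM Alexa 594-labeled, final) in 100 mM sodium acetate pH 7 was mixed with compound and 20 uM heparin and incubated 6 hr at 37 C.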
Tau fibril FP – qHTS for Inhibitors of Tau Fibril Formation, Fluorescence Polarization. K18 P301L tau heparin fibrillization, Alexa594 FP, 6 h. Potency, µM (doses to about 57.7 µM), without a hit: at the highest dose activity, negative = inhibition, most hits filed as inhibitors. 280,000 tested, 0.39% active; note: potency is the fitted concentration of half-maximal effect; nearly all actives have a fitted effect of over 55% in size
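FP of Alexa 594-tau after heparin (20 uM) induction. Substrate: human K18 P301L, 15 uM unlabeled, 0.24 uM labeled. Buffer 100 mM sodium acetate pH 7. 6 hr, 37 C.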
Tau fibril ThT – qHTS for Inhibitors of Tau Fibril Formation, Thioflavin T Binding; Microtubule-associated protein tau (Homo sapiens), P10636; recombinant tau K18 P301L (four-repeat tau fragment), heparin-induced fibrillization, ThT fluorescence; Potency, µM (highest dose often 57.4 µM), without a hit: top-dose activity, negative = inhibition, usual class: inhibitors; 270,000 tested, 2.1% active; AID 1460, 2008; note: potency is the fitted concentration of half-maximal effect; nearly all actives have a fitted effect of over 55% in size
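Aggregation was driven by heparin (20 uM final) acting on recombinant tau […] bearing P301L in 100 mM sodium acetate pH 7; fibrils were detected with Thioflavin T.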
JMJD2E inh – qHTS Assay for Inhibitors of Human Jumonji Domain Containing 2E (JMJD2E). Lysine-specific demethylase 4E (Homo sapiens), B2RXH2. JMJD2E catalytic domain, FDH-coupled NADH fluorescence (FDH is formaldehyde dehydrogenase). Potency, µM (highest dose often 57.1 µM), for inactives: at the highest dose activity change, negative = inhibition, actives largely listed as inhibitors. 230,000 tested, 1.6% active; active = well fitted inhibition curve with a large enough effect, not every such curve was filed as active; inconclusive = small, poorly fitted or top-dose-only effect, or another doubt; inactive = no such curve, though single readings can be large or run the other way;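 note: potency is the fitted concentration of half-maximal effect; 0% = wells with enzyme and -100% = buffer wells without enzyme; nearly all actives have a fitted effect of over 50% in size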
Target sequence (B2RXH2 1-337 limits assumed): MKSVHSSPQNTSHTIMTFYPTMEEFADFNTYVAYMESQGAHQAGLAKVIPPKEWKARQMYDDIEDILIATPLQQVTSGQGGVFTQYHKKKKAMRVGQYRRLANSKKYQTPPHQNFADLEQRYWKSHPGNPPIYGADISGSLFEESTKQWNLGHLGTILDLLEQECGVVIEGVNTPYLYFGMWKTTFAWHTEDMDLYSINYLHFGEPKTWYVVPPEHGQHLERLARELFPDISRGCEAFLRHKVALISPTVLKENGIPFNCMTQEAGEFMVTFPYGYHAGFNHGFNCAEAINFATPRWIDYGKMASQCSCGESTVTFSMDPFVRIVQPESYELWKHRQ
PNC assembly inh – High Content Assay for Compounds that inhibit the Assembly of the Perinucleolar Compartment; activity change (PNC), negative = inhibition, % at 10 µM; PC3M PTB-GFP, PNC prevalence imaging, 16 h; active compounds read low; 140,000 tested, 3.1% active; AID 2417, 2010;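 active = readout at or below -70, meaning at least 70% loss of cells showing the perinucleolar compartment, a nuclear body marking cancer cells; inconclusive = readout between -30 and a set limit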;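 note: plate controls were DMSO wells for no effect and camptothecin positive control wells for full effect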
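Read-out is percentage of cells bearing a perinucleolar compartment, from automated 20x imaging of fixed, Hoechst-stained PC3M PTB-GFP cells. Cells were seeded 4 h, then exposed 16 h to compound (23 nl of library stock) in duplicate plates.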
NPSR antagonist – qHTS Assay for Antagonists of the Neuropeptide S Receptor: cAMP Signal Transduction; Potency, µM (highest dose often 38.3 µM), for the others: at the top dose activity change, negative = inhibition, hits mostly inhibitors; AID 1461, 2008; CHO-NPSR cells, cAMP TR-FRET, antagonist mode; 220,000 tested, 1% active; note: potency is the fitted concentration of half-maximal effect; nearly all actives have a fitted effect of over 50% in size
Target sequence (Q6W5P4 whole entry, looked up): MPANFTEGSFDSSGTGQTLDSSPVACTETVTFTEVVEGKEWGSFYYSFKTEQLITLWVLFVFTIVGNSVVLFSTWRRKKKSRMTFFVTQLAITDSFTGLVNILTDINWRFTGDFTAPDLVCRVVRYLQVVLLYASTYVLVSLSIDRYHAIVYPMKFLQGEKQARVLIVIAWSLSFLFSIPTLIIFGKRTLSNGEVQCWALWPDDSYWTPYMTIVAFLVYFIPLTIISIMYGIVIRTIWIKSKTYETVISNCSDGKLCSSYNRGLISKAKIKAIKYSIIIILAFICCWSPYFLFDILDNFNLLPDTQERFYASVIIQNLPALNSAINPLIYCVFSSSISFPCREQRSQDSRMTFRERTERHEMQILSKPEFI
* hit, by the source's call; ? = inconclusive; / = not tested or not shown; [ ] = remark or other dose. Unless noted, calls come from the whole dose curve; as a rule, active = well fitted curve in the direction sought with a large enough effect; inconclusive = small, poorly fitted or top-dose-only effect, or another doubt; inactive = no such curve, though single readings can be large; an effect the other way counts as inactive or inconclusive. Unless noted, % is set by controls: 0 for no effect and ±100 for the full control effect.

SMILES	Tau fluor cs	Tau fibril FP	Tau fibril ThT	JMJD2E inh	PNC assembly inh	NPSR antagonist
O=C(COc1cccc(Br)c1)NN=C1c2ccccc2-c2ccccc21	-15%	-6%	-15%	-9%	-119*	1%
CCc1nnc(NC(=O)CSc2nnc3c(C)cc4c(C)ccc(C)c4n23)s1	-4%	-5%	-12%	-6%	-113*	9%
COC(=O)c1cccc(-n2c(CCC(=O)O)ccc2-c2cccs2)c1	-16%	2%	?	25µM*	/	13%
Cc1ccc(C)c(CSc2nnc3[nH]c(=O)cc(C)n23)c1	2%	1%	-6%	/	/	/
O=C(CSc1nnc(CCc2ccccc2)n1-c1ccc(Cl)cc1)NCc1ccccc1	-7%	7%	-8%	-2%	-17	?
CCOC(=O)/C(C#N)=C/C=C1/C=CC=CN1C	6%	0%	?	-5%	/	37%
Cc1ccc(C(=O)Nc2cccc(C(=O)O)c2)cc1	-5%	10%	-5%	2%	38	-3%[46.1 µM]
Nc1cc(-c2ccc(OC(F)(F)F)cc2)nn1-c1ccc(Cl)c(Cl)c1	13µM*[quencher]	?	20µM*	-18%	/	56%
O=C(Oc1c(CN2CCOCC2)cc(Cl)c2cccnc12)c1ccccc1	-20%	?	?	-20%	/	-34%
CCOC(=O)c1ccc(COc2nc3ccccc3nc2-c2ccccc2NC(C)=O)o1	1%	-5%	8%	1%	-115*	-1%[46.1 µM]
Nc1nc(-c2cccs2)c(NC(=O)c2ccccc2)s1	?	?	14µM*	-5%	-26	-2%[7.67 µM]
Cc1cc(Nc2ccc(Br)c(C)c2)n2nc(-c3ccco3)nc2n1	5%	-4%	-10%	/	/	/
COC(=O)c1cc(NC(=O)c2cc(-c3ccc(C(F)(F)F)cc3)oc2C(F)(F)F)ccc1N1CCOCC1	1µM*[quencher]	8%	/	?	/	-47%
CCOc1ccc(C2C(C(=O)OC)=C(C)NC3=C2C(=O)c2ccccc23)cc1OC (centres undefined)	16µM*[quencher]	-5%	?	/	/	/
C#CCn1cc(/C=N/Nc2nc3ccccc3[nH]2)c2ccccc21	-7%	4%	-6%	1%	-12	13µM*
Cc1ccc(Cc2nc(-c3cccnc3)no2)cc1	6%	-1%	7%	-14%	-27	15%
CCOc1ccc2c(c1)[N+](C)(C)C(C)(C)C=C2C	-1%	1%	-3%	-11%	/	9%
COCCN(C(=O)COc1ccc(Cl)cc1)c1nnc(-c2cccnc2)s1	-2%	5%	1%	-12%	-100*	-8%[46.1 µM]
O=C(CSc1c2c(nc3ccc(Cl)cc13)CCCC2)N1CCN(c2ccc(Cl)cc2)CC1	-15%	-11%	?	/	/	/
COC(=O)N=Nc1c(O)n(Cc2ccccc2)c2ccccc12	-14%	-11%	?	6%	/	-34%
COCc1cc(C)nc(OCC(=O)N/N=C/c2cccc(OC)c2)c1C#N	-7%	2%	-11%	?	23	-15%[46.1 µM]
COc1ccc(-c2nc3scc(CCNS(=O)(=O)c4ccc(C)cc4)n3n2)cc1	-19%	-9%	-4%	/	/	/
CCCCN1/C(=C/c2ccc3ccccc3[n+]2CC)Sc2ccccc21	-1%	-7%	14µM*	14µM*	/	-51%
Cn1c(SCC(=O)N/N=C/c2ccc([N+](=O)[O-])s2)nnc1-c1ccc(Cl)cc1	?	3%	?	0%	?	-14%
COc1ccc(Cl)cc1N(C)C(=O)Cc1noc2ccc(C)cc12	-26%	?	?	/	/	/
SMILES	Tau fluor cs	Tau fibril FP	Tau fibril ThT	JMJD2E inh	PNC assembly inh	NPSR antagonist
CC1=NN(c2ccccc2)C(=O)/C1=C\c1ccc(Oc2ccc([N+](=O)[O-])cc2[N+](=O)[O-])cc1	14µM*[quencher]	?	14µM*	6.3µM*	?	-10%
Oc1cc(-n2cccn2)c(O)cc1-n1cccn1	16µM*[quencher]	?	16µM*	16µM*	/	12%
O=C(CSc1cn(CCNC(=O)c2cccs2)c2ccccc12)NCc1ccccc1	-26%	-3%	-11%	5%	?	?
COc1cc(/C=N/NC(=O)c2cccc([N+](=O)[O-])c2)ccc1OCc1ccccc1	11µM*[quencher]	?	?	?	-23	?
O=[N+]([O-])c1ccc(O)c(C2=NNC(c3ccccc3F)C2)c1 (centres undefined)	-26%	6%	16µM*	-14%	/	-50%
COc1ccc(Nc2oc(COc3ccc(C)cc3)nc2C#N)cc1	?	6%	?	-4%	-100*	-21%[46.1 µM]
O=C(NCCCN1CCN(c2ccc(F)cc2)CC1)Nc1ccccc1Cl	-5%	1%	-7%	/	/	/
COc1ccc2c(c1)C(=O)[C@@H](OC(=O)NC1CCCC1)[C@H](c1ccc(OC)c(Br)c1)O2	-13%	-1%	-12%	-7%	/	/
CCn1cc(/C=C/C(=O)Nc2ccn(Cc3c(F)c(F)cc(F)c3F)n2)cn1	-9%	?	22µM*	3%	-1	-9%
CCc1ccc(NC(=O)C2=C(C)C(=O)OC23CCCCC3)cc1	-10%	0%	7%	/	/	/
Cc1cc(C)c(S(=O)(=O)N(CC(=O)O)C2CCCCC2)c(C)c1	7%	-6%	-12%	0%	-97*	-1%[46.1 µM]
Cc1[nH]c2ccccc2c1/C=C/c1cc[n+](C)cc1	-7%	3%	?	3%	-23	10µM*
O=C(O)c1ccc(NC2=C/C(=N/S(=O)(=O)c3ccccc3)c3ccccc3C2=O)cc1	?	?	14µM*	-20%	/	?
COc1ccc(-c2nc(-c3ccccc3)oc2Nc2ccccc2C)cc1	-6%	-10%	-3%	-5%	/	/
Cc1ccc(NC(=O)CCc2c(C)nc3ncnn3c2C)cc1	-1%	-10%	0%	-1%	59	-3%[46.1 µM]
Cc1cccc(C2c3[nH]c4ccccc4c3CCN2C(=O)c2ocnc2C)n1 (centres undefined)	9%[2.34 µM]	-6%[2.34 µM]	-3%	22µM*	/	7%

High-throughput results deposited in PubChem BioAssay by National Center for Advancing Translational Sciences (NCATS).
